Source: PubChem
Sfp PPTase inh – Sfp phosphopantetheinyl transferase inhibition | Q9F4F7 | Biochemical Sfp PPTase activity, qHTS | Potency, µM, most hits filed as inhibitors | actives 3.5% (n = 310,000);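 also: the enzyme is Sfp with the accession as filed and its product quenches rhodamine fluorescence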
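Fluorescence-quenching assay: 15 nM Sfp-PPTase preincubated 15 min at room temperature with compound, then 5 uM rhodamine-CoA and 12.5 uM BHQ-2-labelled YbbR peptide added. Fluorescence (ex 525/em 598 nm) read at start and after 30 min; difference gives rate.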
BAZ2B block – BAZ2B (human) inhibition; AlphaScreen BAZ2B-H3K14Ac peptide displacement; Q9UIF8; actives 4.4% (n = 360,000); Potency, µM (series often up to 114 µM), actives largely listed as inhibitors; also: nearly all actives have a fitted effect of over 60% in size
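AlphaScreen displacement: compounds (up to 110uM) incubated 30 min at room temperature with a preformed 50 nM BAZ2B/50 nM biotinylated H3K14Ac peptide complex in PBS pH 7.4 with Tween-20. Donor and acceptor beads at 10 ug/mL final added, 20 min light-protected before reading.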
G9a inh – blocks human histone lysine methyltransferase G9a; AID 504332; actives 8.8% (n = 350,000); Q96KQ7; G9a H3K9 monomethylation, AlphaScreen, 2 h; Potency, µM (titrated, usually from 102 µM), most hits filed as inhibitors; also: nearly all actives have a fitted effect of over 75% in size
Target sequence (Q96KQ7 913-1193 limits assumed): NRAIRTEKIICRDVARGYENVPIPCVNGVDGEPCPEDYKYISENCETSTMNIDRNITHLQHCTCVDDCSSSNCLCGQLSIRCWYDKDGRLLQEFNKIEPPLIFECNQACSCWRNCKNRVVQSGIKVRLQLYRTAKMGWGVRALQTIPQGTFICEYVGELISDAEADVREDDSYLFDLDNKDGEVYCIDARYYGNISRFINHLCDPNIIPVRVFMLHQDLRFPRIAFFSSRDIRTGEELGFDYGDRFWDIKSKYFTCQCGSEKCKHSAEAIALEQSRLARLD
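Signal arises when biotinylated H3K9 peptide, once monomethylated, bridges streptavidin donor and antibody-captured acceptor beads. Enzyme at 20 nM was preincubated 15 min with test compounds; peptide 500 nM and SAM 20 uM then reacted for 2 h.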
JMJD2A Tudor inh – blocks the human JMJD2A Tudor domain; O75164; actives 4.4% (n = 390,000); AlphaScreen JMJD2A-Tudor / H3K4me3 peptide binding; Potency, µM (highest dose often 114 µM), most hits filed as inhibitors; AID 504339; also: nearly all actives have a fitted effect of over 50% in size
HP1b chromo inh – inhibitors of HP1-beta chromodomain binding to methylated histone tails; P83916; AlphaScreen HP1-beta / biotin-H3K9me3 peptide binding; Potency, µM (doses to about 114 µM), most hits filed as inhibitors; actives 0.56% (n = 390,000); also: nearly all actives have a fitted effect of over 70% in size
Target sequence (P83916 whole entry, looked up): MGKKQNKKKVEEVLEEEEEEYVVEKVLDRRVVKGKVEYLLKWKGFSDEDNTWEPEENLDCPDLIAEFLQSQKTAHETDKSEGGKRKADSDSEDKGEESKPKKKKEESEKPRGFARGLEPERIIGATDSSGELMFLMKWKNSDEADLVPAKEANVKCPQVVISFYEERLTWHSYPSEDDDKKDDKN
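AlphaScreen: HP1-beta (50 nM) preformed 30 min with biotin-H3(1-18)K9me3 peptide (50 nM) in PBS pH 7.4, 0.01% Tween-20. Compound added for 30 min at RT, then streptavidin donor/nickel chelate acceptor beads (10 ug/mL) for 30 min.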
Numbers stand for hits; – = inactive; ? = inconclusive; · = no result shown; ! = repeats disagree; [ ] = dose if it differs, or a comment. Most compounds without a hit are left out; they make up all but 12% or so of the library. Calls follow the shape of the dose curve; as a rule, active = well fitted curve in the direction sought with a large enough effect; inconclusive = small, poorly fitted or top-dose-only effect, or another doubt; inactive = no such curve, though single readings can be large; an effect the other way counts as inactive or inconclusive.

SMILES	Sfp PPTase inh	BAZ2B block	G9a inh	JMJD2A Tudor inh	HP1b chromo inh
CC(C)CN1C(=O)/C(=C/c2c(N3CCc4ccccc4C3)nc3ccccn3c2=O)SC1=S	–	–	35µM	·	·
O=C(Oc1cccc(C(=S)N2CCOCC2)c1)c1ccc([N+](=O)[O-])cc1[N+](=O)[O-]	?	?	25.1µM	–	?
Oc1cccc(N2Cc3ccccc3C2)c1	–	–	–[2.33 µM]	?	–
O=C(C#Cc1ccccc1)c1ccc([N+](=O)[O-])cc1	–	?	10µM	–	–
CCOc1ccc(S(=O)(=O)N(CC(=O)NCc2ccccc2OC)c2ccccc2)cc1	·	–	–	–	–
CC(=O)c1cc(C(=O)c2ccccc2)sc1Nc1ccccc1	79µM	–	–	–	–
Cn1cnc(C(=O)N2CCN(C(=O)OC(C)(C)C)CC2)c1C(=O)N1CCN(C(=O)OC(C)(C)C)CC1	·	–	–[2.33 µM]	–	–
Cc1ccc2c3c1C1(C(=O)N3C(C)(C)CC2C)C(C#N)=C(N)Oc2cc(O)ccc21 (stereo not given)	–	–	–[12.7 µM]	–	?
CCN(CC)c1ccc(NS(=O)(=O)c2ccc(-c3cnc(C4CC4)o3)cc2)c(C)c1	·	14.1µM	?	17.8µM	?
Cc1ccc(Cl)cc1Nc1nc(-c2sc(NC(=O)c3ccccc3)nc2C)cs1	–	?	·	·	·
COc1ccc(/C=N/NC(=O)c2ccccc2F)cc1CN1CCN(c2ccc(F)cc2)CC1	–	50.1µM	–	–	–
CCOc1ccc(CSC2=NCCN2)cc1[N+](=O)[O-]	?	–	–	–	–
O=[N+]([O-])C(=C1SCCS1)C(=C(Cl)Cl)N1CCCCC1	–	7.9µM	6.3µM	35µM	25µM
COc1ccc(C2C(C(=O)O)c3ccccc3C(=O)N2C)cc1Br (stereo not given)	–	–	3.98µM	–	–
COc1ccc(OC)c(-n2c(=O)c3ccccc3c3ccccc3c2=O)c1	–	?	10µM	?	–
Cc1nc(SCc2nc3c(C)cccc3[nH]2)c2oc3ccccc3c2n1	·	·	·	?	–
Cc1ccc(S(=O)(=O)Cc2ccc(C(=O)NCCc3ccccc3)o2)cc1	–	–	–	–	–
CCOC(=O)C(=O)N1CCC(C(=O)OC)CC1	–	–	35µM	–	–
CCN(CC)S(=O)(=O)c1cccc(-c2n[nH]c(=S)n2CC(C)C)c1	–	–	3.16µM	10µM	–
O=c1c2c([N+](=O)[O-])cc([N+](=O)[O-])cc2sn1Cc1ccccc1	2.24µM	3.55µM	1µM	4.47µM	?
COc1cc(C2C3=C(CCCC3=O)Nc3[nH]n(-c4ccccc4)c(=O)c32)ccc1OC(C)=O (stereo not given)	–	?	45µM	–	–
Cc1ccc(S(=O)(=O)N(C)S(=O)(=O)c2ccc(C#N)cc2)cc1	–	–	45µM	·	·
Cc1ccc(NC(=O)c2cc(C)n(-c3ccccc3)c2C)cc1	–	?	?	–	–
CC1CCN(S(=O)(=O)c2cccc(C(=O)NC3CCS(=O)(=O)C3)c2)CC1 (stereo not given)	·	–	–	–	–
COc1ccccc1NCC(O)COc1ccc(C(C)(C)C)cc1 (stereo not given)	?	22µM	7.9µM	2.8µM	20µM
SMILES	Sfp PPTase inh	BAZ2B block	G9a inh	JMJD2A Tudor inh	HP1b chromo inh
Cc1cc(C(=O)COC(=O)c2cc(O)c3ccccc3c2O)c(C)n1CC1CCCO1 (stereo not given)	79µM	50µM	10µM	32µM	28µM
CN1CCN(c2cc3c(c4c2[nH]c2ccccc24)C(=O)CC(C)(C)C3)CC1	?	–	56µM	?	–
CCOCc1cnc(C)nc1NCC(=O)c1c(C)n(C)c2ccc(OC)cc12	–	50.1µM	14.1µM	–	–
CN(O)C(=O)Nc1ccc([N+](=O)[O-])cc1	–	–	?	–	–
O=c1/c(=C\c2cccn2-c2ccccc2)sc2nc3ccccc3n12	–	–	?	–	–
CCCn1c(CC)nc([N+](=O)[O-])c1Sc1ccc(C)cc1	–	–	–[12.7 µM]	–	–
O=C(O)c1ccc(-c2nn3c(=O)cc(N4CCNCC4)nc3s2)cc1	·	·	·	–	·
CC1CCCN(c2ccc(/C=C(\C#N)c3nn(-c4ccccc4)c(N)c3C#N)cc2[N+](=O)[O-])C1 (stereo not given)	–	?	22µM	?	–
COc1cccc(NC(=O)CN(C)C(=O)c2ccc3[nH]c4c(c3c2)CC(C)CC4)c1 (stereo not given)	·	39.8µM	35.5µM	?	–
CCOC(=O)/C=C/C(=O)Nc1cccc([N+](=O)[O-])c1	2.8µM	?	?	?	?
CCOC(=O)CSc1nc(C)c2cc(C)c(C)cc2n1	–	–	?	–	–
CN(C)C(=O)c1cc(C(=O)c2ccccc2C(F)(F)F)c[nH]1	–	–	–	?	–
COc1cc(NC(=O)COc2ccc(C)c(C)c2)ccc1NC(=O)c1ccco1	–	–	–	–	–
Cc1nc2scc(-c3cccs3)c2c(=O)n1CC(=O)O	–	–	–	–	–
COc1ccc(OCCCC(=O)Nc2nc(-c3ccccn3)cs2)cc1	39.8µM	50.1µM	?	–	–
CCC(CO)NC(=O)c1ccc(-c2nn(C)c(=O)c3ccccc23)cc1 (stereo not given)	–	–	–	–	–
O=C(CSc1ccncc1)Nc1ccc(S(=O)(=O)Nc2nccs2)cc1	–	?	·	–	–
COc1ccc(C(=O)Nc2ccc3c(c2)nc(CN2CCCC2)n3C)cc1	–	–	–	–	–
Cc1ccc(/C=N/n2c(C3CCCCC3)n[nH]c2=S)s1	–	–	8.91µM	–	–
CC1(C)CC(=O)/C(=C(/O)Cc2ccccc2)C(=NCCc2ccccc2)C1	–	–	–	–	–
C/C(=N\NC(=O)CNC(=O)c1ccccc1Br)c1ccco1	–	–	–	–	–
O=C(O)CCc1ccc(-c2ccccc2)n1NC(=O)c1sc2ccccc2c1Cl	–	?	50.1µM	–	–
CCC(=O)Nc1sc2c(c1C#N)CC(C)(CC)OC2 (stereo not given)	56µM	–	–[12.7 µM]	–	–
Cc1ccc2c(c1)-c1c(cnn1CC(=O)NC(C)CCc1ccco1)CO2 (stereo not given)	?	–	45µM	–	–
CCOC(=O)N1CCN(S(=O)(=O)c2ccc(C(=O)N(CCCN(C)C)c3nc4ccc(OC)cc4s3)cc2)CC1	–	–	?	–	–
CCn1c(=O)n(-c2ccc3c(c2)OCO3)c2nc(-c3cccc(OC)c3OC)nc(C(N)=O)c21	·	–	–	–	–
FC(F)(F)c1cnc(-c2cnc(-c3ccncc3)nc2)c(Cl)c1	–	–	–	–	–
Cc1ccc(NC(=O)COC(=O)CN2C(=O)NC3(CCCC3)C2=O)cc1F	·	–	–[12.7 µM]	–	–
